Active and inactive are the calls of the source. How the source made its calls: active means hit-call score of the fitted dose curve at least 0.9, where 1 is the maximum; inactive means score below 0.9.
Experiments:
Settings in all cases: mRNA level, 48 h; actives raise or lower the signal
[1] = read-out: Intercellular Adhesion Molecule 1 (ICAM1), ICAM1 (gene 3383); test: LTEA_HepaRG_ICAM1: Life Technologies and Expression Analysis (LTEA) Assay for Intercellular Adhesion Molecule 1 (ICAM1) using HepaRG (AID 2283507)
Procedure, shortened: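 Gain or loss of transcript in HepaRG hepatic cells is quantified by qRT-PCR after 48 h chemical exposure (up to 100 uM, half-log steps), with DMSO as baseline.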

[2] = read-out: Insulin-like growth factor-binding protein 1 (IGFBP1), IGFBP1 (gene 3484); test: LTEA_HepaRG_IGFBP1: Life Technologies and Expression Analysis (LTEA) Assay for Insulin-like growth factor-binding protein 1 (IGFBP1) using HepaRG (AID 2283508)
Procedure, shortened: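 mRNA induction or loss was quantified by qRT-PCR after 48 h chemical exposure of human HepaRG cells, with 0.5% DMSO as vehicle and baseline. Concentration-response over eight points up to 100 uM.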

[3] = read-out: Interleukin 6 (IL6), IL6 (gene 3569); test: LTEA_HepaRG_IL6: Life Technologies and Expression Analysis (LTEA) Assay for Interleukin 6 (IL6) using HepaRG (AID 2283509)
Procedure, shortened: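 Changes in IL6 mRNA, up or down relative to 0.5% DMSO controls, were derived from concentration-response curves in human HepaRG cells treated for 48 h at up to 100 uM, with ACTB, GAPDH and POLR2A as normalizers.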

[4] = read-out: Interleukin 6 Receptor (IL6R), IL6R (gene 3570); test: LTEA_HepaRG_IL6R: Life Technologies and Expression Analysis (LTEA) Assay for Interleukin 6 Receptor (IL6R) using HepaRG (AID 2283510)
Procedure, shortened: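 IL6R transcript level by qRT-PCR after 48 h chemical exposure (8-point, half-log, max 100 uM, 0.5% DMSO vehicle) of HepaRG cells in serum-free induction medium. Normalized to three housekeeping genes; curves fitted in both directions relative to DMSO.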

[5] = read-out: Potassium channel subfamily K member 1 (KCNK1), KCNK1 (gene 3775); test: LTEA_HepaRG_KCNK1: Life Technologies and Expression Analysis (LTEA) Assay for Potassium channel subfamily K member 1 (KCNK1) using HepaRG (AID 2283511)
Procedure, shortened: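 Human HepaRG cultures receive test chemicals for 48 h in 0.5% DMSO, top concentration 100 uM with half-log dilutions. Induction or suppression of KCNK1 mRNA relative to DMSO is derived by bidirectional fitting of qRT-PCR data.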

[6] = read-out: Keratin 19 (KRT19), KRT19 (gene 3880); test: LTEA_HepaRG_KRT19: Life Technologies and Expression Analysis (LTEA) Assay for Keratin 19 (KRT19) using HepaRG (AID 2283512)
Procedure, shortened: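 Gene-expression endpoint in the human liver line HepaRG after 48 h exposure to up to 100 uM test chemical with 0.5% DMSO vehicle; KRT19 mRNA by qRT-PCR, analyzed bidirectionally versus DMSO.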

[7] = read-out: JUN Transcription Factor, JUN (gene 3725); test: LTEA_HepaRG_JUN: Life Technologies and Expression Analysis (LTEA) Assay for JUN Transcription Factor using HepaRG (AID 2283513)
Procedure, shortened: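 mRNA measured by TaqMan qRT-PCR after 48 h chemical exposure of HepaRG cultures; normalization to three housekeeping genes. Duplicate eight-point half-log curves from 100 uM in 0.5% DMSO; gain or loss fitted against DMSO baseline.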

[8] = read-out: Lipase C (LIPC), LIPC (gene 3990); test: LTEA_HepaRG_LIPC: Life Technologies and Expression Analysis (LTEA) Assay for Lipase C (LIPC) using HepaRG (AID 2283514)
Procedure, shortened: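 In this multiplexed gene-expression screen, human HepaRG cultures received test chemicals for 48 h across eight concentrations with 100 uM highest, in duplicate. Values reflect LIPC mRNA induction or suppression versus DMSO vehicle, from normalized qRT-PCR.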

[9] = read-out: Lipoprotein lipase (LPL), LPL (gene 4023); test: LTEA_HepaRG_LPL: Life Technologies and Expression Analysis (LTEA) Assay for Lipoprotein lipase (LPL) using HepaRG (AID 2283515)
Procedure, shortened: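 Concentration-response testing used half-log steps from 100 uM in 0.5% DMSO on human HepaRG cells, 48 h, duplicate wells. Phenobarbital 1 mM served as induction control; LPL mRNA was normalized to ACTB, GAPDH, POLR2A.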

[10] = read-out: MicroRNA 122 (MIR122), gene 406906; test: LTEA_HepaRG_MIR122: Life Technologies and Expression Analysis (LTEA) Assay for MicroRNA 122 (MIR122) using HepaRG (AID 2283516); further: the transcript read is the microRNA miR-122
Procedure, shortened: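 Expression measured by microfluidic qRT-PCR with three housekeeping genes for normalisation, after 48 h treatment of HepaRG cultures. Eight concentrations (top 100 uM, half-log steps, 0.5% DMSO vehicle) in duplicate; gain or loss fitted relative to vehicle.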

[11] = read-out: matrix metalloproteinase-10 (MMP10), MMP10 (gene 4319); test: LTEA_HepaRG_MMP10: Life Technologies and Expression Analysis (LTEA) Assay for matrix metalloproteinase-10 (MMP10) using HepaRG (AID 2283517)
Procedure, shortened: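 In differentiated HepaRG cultures kept in 0.5% DMSO, test chemicals act for 48 h over an eight-point range with a top dose of 100 uM. Expression is then quantified by TaqMan RT-PCR against ACTB, GAPDH and POLR2A.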

MYC, MYC (gene 4609) = test: LTEA_HepaRG_MYC: Life Technologies and Expression Analysis (LTEA) Assay for MYC using HepaRG (AID 2283518)
Procedure, shortened: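 Cells are thawed, plated and cultured 48 h, then treated for 48 h with test chemicals (eight half-log concentrations from 100 uM, 0.5% DMSO vehicle). RNA is isolated and MYC expression quantified by qRT-PCR against three housekeeping genes.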

[12] = read-out: matrix metalloproteinase-3 (MMP3), MMP3 (gene 4314); test: LTEA_HepaRG_MMP3: Life Technologies and Expression Analysis (LTEA) Assay for matrix metalloproteinase-3 (MMP3) using HepaRG (AID 2283519)
Procedure, shortened: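 Human liver HepaRG cultures received chemicals (top concentration 100 uM, 0.5% DMSO) for 48 h in duplicate. MMP3 mRNA induction or loss was then assessed via TaqMan qRT-PCR with housekeeping-gene normalisation.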

[13] = read-out: Paternally Expressed 10 (PEG10), PEG10 (gene 23089); test: LTEA_HepaRG_PEG10: Life Technologies and Expression Analysis (LTEA) Assay for Paternally Expressed 10 (PEG10) using HepaRG (AID 2283520)
Procedure, shortened: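 PEG10 transcript measured by Fluidigm qRT-PCR, normalized to three housekeeping genes, in HepaRG cells treated 48 h (highest 100 uM, half-log steps, 0.5% DMSO vehicle). Cells plated 48 h before switching to serum-free induction medium.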

[14] = read-out: Protein phosphatase 2A (PPP2R4), PTPA (gene 5524); test: LTEA_HepaRG_PPP2R4: Life Technologies and Expression Analysis (LTEA) Assay for Protein phosphatase 2A (PPP2R4) using HepaRG (AID 2283522)
Procedure, shortened: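 Expression was quantified by Fluidigm qRT-PCR normalised to three housekeeping genes after 48 h treatment. Human HepaRG cells received an 8-point series from 100 µM downward by half-logs, in duplicate with 0.5% DMSO vehicle and 1 mM phenobarbital as induction control.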

[15] = read-out: Phosphatase and tensin (PTEN), PTEN (gene 5728); test: LTEA_HepaRG_PTEN: Life Technologies and Expression Analysis (LTEA) Assay for Phosphatase and tensin (PTEN) using HepaRG (AID 2283523)
Procedure, shortened: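 Expression of PTEN is quantified in the human liver line HepaRG following two days of dosing (top concentration 100 uM, half-log dilutions, 0.5% DMSO). Values derive from bidirectional curve fitting relative to DMSO controls.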

[16] = read-out: solute carrier (SLC22A1), SLC22A1 (gene 6580); test: LTEA_HepaRG_SLC22A1: Life Technologies and Expression Analysis (LTEA) Assay for solute carrier (SLC22A1) using HepaRG (AID 2283524)
Procedure, shortened: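 Transcript induction or suppression of SLC22A1 in human HepaRG cultures is scored after 48 h chemical treatment, with DMSO (0.5%) as baseline for bidirectional fitting. Concentrations span eight half-log points topping at 100 uM.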

[17] = read-out: NAD(P)H dehydrogenase [quinone] 1 (NQO1), NQO1 (gene 1728); test: LTEA_HepaRG_NQO1: Life Technologies and Expression Analysis (LTEA) Assay for NAD(P)H dehydrogenase [quinone] 1 (NQO1) using HepaRG (AID 2283526)
Procedure, shortened: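 NQO1 transcript induction or loss measured by TaqMan qRT-PCR, referenced to three housekeeping genes and fitted bidirectionally against 0.5% DMSO. HepaRG cultures exposed 48 h, duplicate, eight-point half-log series, top 100 uM.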

[18] = read-out: Nuclear factor NF-kappa-B p105 subunit (Homo sapiens) (UniProt P19838); test: LTEA_HepaRG_NFKB1: Life Technologies and Expression Analysis (LTEA) Assay for Nuclear Factor Kappa B Subunit 1 (NFKB1) using HepaRG (AID 2283521);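 further: differentiated human HepaRG liver cells in serum-free induction medium; TaqMan qRT-PCR transcript normalised to ACTB GAPDH and POLR2A housekeeping genes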
Procedure, shortened: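 Human HepaRG cells receive eight half-log concentrations, highest 100 uM, for 48 h. NFKB1 expression is then quantified by qRT-PCR and analysed for up- or down-regulation relative to 0.5% DMSO vehicle.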

Sequence of Nuclear factor NF-kappa-B p105 subunit (Homo sapiens) (P19838 whole entry, looked up): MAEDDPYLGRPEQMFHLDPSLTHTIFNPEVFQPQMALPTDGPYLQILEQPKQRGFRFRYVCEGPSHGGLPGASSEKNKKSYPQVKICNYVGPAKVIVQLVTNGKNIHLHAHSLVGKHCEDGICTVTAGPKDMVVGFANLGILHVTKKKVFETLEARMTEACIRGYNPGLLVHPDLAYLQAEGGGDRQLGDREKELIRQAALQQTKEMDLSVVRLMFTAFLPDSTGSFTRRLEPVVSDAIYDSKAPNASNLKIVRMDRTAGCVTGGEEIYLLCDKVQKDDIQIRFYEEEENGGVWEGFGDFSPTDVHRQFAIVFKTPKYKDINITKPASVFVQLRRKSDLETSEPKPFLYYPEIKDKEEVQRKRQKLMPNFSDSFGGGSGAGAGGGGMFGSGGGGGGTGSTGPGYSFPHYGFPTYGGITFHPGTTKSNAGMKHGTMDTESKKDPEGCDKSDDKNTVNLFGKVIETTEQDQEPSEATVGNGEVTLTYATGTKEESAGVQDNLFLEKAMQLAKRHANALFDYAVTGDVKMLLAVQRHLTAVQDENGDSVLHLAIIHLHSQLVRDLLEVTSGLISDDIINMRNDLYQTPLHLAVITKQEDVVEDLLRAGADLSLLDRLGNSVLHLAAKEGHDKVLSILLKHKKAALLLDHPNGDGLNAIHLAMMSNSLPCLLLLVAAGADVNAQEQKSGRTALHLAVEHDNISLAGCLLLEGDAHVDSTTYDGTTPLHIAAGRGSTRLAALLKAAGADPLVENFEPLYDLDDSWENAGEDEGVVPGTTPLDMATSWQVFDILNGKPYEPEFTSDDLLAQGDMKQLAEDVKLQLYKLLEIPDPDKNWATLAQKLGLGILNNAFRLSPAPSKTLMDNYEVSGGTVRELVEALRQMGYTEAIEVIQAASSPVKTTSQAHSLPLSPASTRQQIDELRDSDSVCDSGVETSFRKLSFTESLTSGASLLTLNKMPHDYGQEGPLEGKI

Row | Compound | outcome [1] | outcome [2] | outcome [3] | outcome [4] | outcome [5] | outcome [6] | outcome [7] | outcome [8] | outcome [9] | outcome [10] | outcome [11] | outcome (MYC, MYC (gene 4609)) | outcome [12] | outcome [13] | outcome [14] | outcome [15] | outcome [16] | outcome [17] | AC50 [9] | outcome [18]
1 | CCCCC(CC)COC(=O)c1ccccc1C(=O)O (stereo not given) | inactive | inactive | inactive | inactive | inactive | inactive | inactive | inactive | inactive | inactive | inactive | inactive | inactive | inactive | inactive | inactive | inactive | inactive | – | –
2 | CC1(C)C(C=C(Cl)Cl)C1C(=O)OCc1cccc(Oc2ccccc2)c1 (stereo not given) | inactive | inactive | inactive | inactive | inactive | inactive | inactive | inactive | inactive | inactive | inactive | inactive | inactive | inactive | inactive | inactive | inactive | inactive | – | –
3 | CC(C)(C)[C@@H](O)[C@@H](Cc1ccc(Cl)cc1)n1cncn1 | inactive | inactive | inactive | inactive | inactive | inactive | inactive | inactive | – | inactive | inactive | inactive | – | inactive | inactive | inactive | inactive | inactive | 16.5 µM (active) | inactive
4 | COCCO | inactive | inactive | inactive | inactive | inactive | inactive | inactive | inactive | inactive | inactive | inactive | inactive | inactive | inactive | inactive | inactive | inactive | inactive | – | –
5 | CCOC(=O)COc1cc(-n2ncc(C(F)(F)F)c(C)c2=O)c(F)cc1Cl | inactive | inactive | inactive | inactive | inactive | inactive | inactive | inactive | inactive | inactive | inactive | inactive | inactive | inactive | inactive | inactive | inactive | inactive | – | –

— PubChem BioAssay (EPA / NIEHS)
